Source: PMC4336329 (PLoS ONE, 2015)
Screen size: about 310,000 compounds; about 2,200 (0.71%) showed an effect of 50% or more. The effect is printed as a negative number. This is one part of a sample in which strong results are shown more often than they occur.

molecular target: human ether-à-go-go-related gene (hERG) potassium channel (human, UniProt Q12809); test: primary screen, population patch clamp on CHO cells stably expressing hERG; higher = less effect of the substance
Sequence (Q12809 whole entry, looked up): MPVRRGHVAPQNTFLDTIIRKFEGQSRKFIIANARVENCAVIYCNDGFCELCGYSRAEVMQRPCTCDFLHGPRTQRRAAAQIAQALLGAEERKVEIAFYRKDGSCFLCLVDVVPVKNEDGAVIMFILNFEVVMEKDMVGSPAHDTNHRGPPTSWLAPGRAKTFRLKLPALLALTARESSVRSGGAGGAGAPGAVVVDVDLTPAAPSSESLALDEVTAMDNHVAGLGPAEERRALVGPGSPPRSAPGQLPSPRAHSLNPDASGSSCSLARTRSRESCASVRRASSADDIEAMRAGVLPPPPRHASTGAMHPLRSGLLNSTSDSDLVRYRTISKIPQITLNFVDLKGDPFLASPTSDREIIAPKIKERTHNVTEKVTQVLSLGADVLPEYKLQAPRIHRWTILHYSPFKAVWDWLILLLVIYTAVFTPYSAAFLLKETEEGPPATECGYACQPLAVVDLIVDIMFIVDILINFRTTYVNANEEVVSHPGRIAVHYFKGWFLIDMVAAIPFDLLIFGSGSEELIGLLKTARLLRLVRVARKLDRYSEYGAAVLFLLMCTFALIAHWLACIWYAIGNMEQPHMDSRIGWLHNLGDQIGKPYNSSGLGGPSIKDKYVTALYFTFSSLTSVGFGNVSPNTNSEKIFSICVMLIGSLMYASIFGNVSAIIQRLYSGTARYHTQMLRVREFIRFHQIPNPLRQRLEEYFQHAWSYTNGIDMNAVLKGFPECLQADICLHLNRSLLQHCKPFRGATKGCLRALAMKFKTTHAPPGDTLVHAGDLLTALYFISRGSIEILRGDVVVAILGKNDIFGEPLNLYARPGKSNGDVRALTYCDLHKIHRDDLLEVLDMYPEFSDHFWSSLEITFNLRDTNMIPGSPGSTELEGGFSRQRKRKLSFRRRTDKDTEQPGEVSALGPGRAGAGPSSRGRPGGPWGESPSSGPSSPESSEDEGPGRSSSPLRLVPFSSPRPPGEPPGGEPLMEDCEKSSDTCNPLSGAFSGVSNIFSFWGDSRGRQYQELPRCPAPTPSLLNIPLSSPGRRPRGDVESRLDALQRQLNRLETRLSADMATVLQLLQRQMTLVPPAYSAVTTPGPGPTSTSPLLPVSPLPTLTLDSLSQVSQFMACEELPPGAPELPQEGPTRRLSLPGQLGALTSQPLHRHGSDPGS

Compound | hERG current change (%, negative = inhibition) at 1uM [%]
COc1ccc(N(C(=O)/C=C/c2ccccc2)C2=CC3CCC(C2)N3C)cc1.Cl (stereo not shown) | -70.3
CC(NCC(=O)Nc1ccccc1C(=O)NC1CC1)c1ccc(F)cc1F (stereo not shown) | 1.42
Cc1ccc(-c2cc(C(=O)Nc3cccnc3)c3ccccc3n2)s1 | 12.1
CSc1nnc2c3cc(C)ccc3n(Cc3ccccc3)c2n1 | 10.3
Cc1ccccc1C(=O)Nc1ccnn1C1CCN(Cc2cnn(C(C)C)c2)CC1 | -27.3
COc1ccc(Cl)cc1C(=O)N1CCC2(CC1)CC(=O)c1ccccc1O2 | -71.7
O=C(NCc1ccccc1)c1onc(CSc2ccc(F)cc2)c1C(=O)NCc1ccccc1 | 5.63
CCCOC(=O)c1cc(-c2ccc(C=O)o2)ccc1Cl | 3.2
O=C(CCSc1ccccc1)OCn1nnc2ccccc2c1=O | 13.7
Clc1ccc(SCCCN2CCCCC2)cc1.O=C(O)C(=O)O | -24.5
NC(=O)c1ccccc1NC(=S)NC(=O)CCc1ccccc1 | 6.72
COc1ccc(C(CNC(=O)COc2ccccc2)N2CCCCC2)cc1 (stereo not shown) | -4.21
COc1ccccc1/C=C/CN1CCC(Oc2ccc(C(=O)N3CCCCC3)cc2)CC1 | 7.23
CCCCn1c(CCNC(=O)c2ccco2)nc2ccccc21 | 7.54
CCN(C(=O)CSc1nc2cc(Cl)ccc2c(=O)n1Cc1ccco1)C1CCS(=O)(=O)C1 (stereo not shown) | -70.2
O=C(Nc1ccccc1)N(CCCN1CCOCC1)Cc1cccs1 | -29.2
CCCCCC(=O)N1CCN(CCN=CC2=C(O)CC(c3ccc(OC)cc3)CC2=O)CC1 (stereo not shown) | -54.5
COc1ccc(/C=N\NC(=O)c2ccccc2)cc1COc1ccc(F)cc1 | 4.81
CCCNc1nc(C)cc(-c2cc(C(=O)Nc3ccccc3)on2)n1 | 6.25
Cc1ccc(-c2nnc3ccc(SCC(=O)NCc4ccco4)nn23)cc1 | 4.96
OCC1(Cc2ccc(Cl)cc2)CCN(Cc2ccc3nsnc3c2)CC1 | -6.01
O=C(CN(C1CCCCC1)S(=O)(=O)c1ccccc1)NCc1cccnc1 | 5.52

Compound | hERG current change (%, negative = inhibition) at 1uM [%]
COc1cc2c(cc1OC)C(COc1cc(C)cc(C)c1)N(C(C)=O)CC2 (stereo not shown) | 2.4
O=C(O)C(=O)O.OC1CCCN(CC(O)COC(c2ccc(F)cc2)c2ccc(F)cc2)C1 (stereo not shown) | -14.2
S=C(NCCc1ccccn1)Nc1ccccc1Cl | 17
COC(=O)C1=C(C)N(CCCCCC(=O)O)C(=O)NC1c1ccccc1 (stereo not shown) | 2.67
C=CCN1CCN(C(c2cc(OC)ccc2OC)c2nnnn2CC2CCCO2)CC1.Cl (stereo not shown) | 12.4
Cn1nccc1C(=O)N1CCN(c2ncccn2)CC1 | 9.95
Clc1ccc2c(NCc3ccco3)ncnc2c1 | -1.55
CC(=O)Nc1ccc(-n2c(C)ccc2C)cc1 | 12.9
O=C1CC2(CCN(C(=O)COc3ccccc3)CC2)Oc2ccccc21 | -21.4
CN1CCCN(C(=O)/C=C/c2ccc(F)cc2)CC1 | -5.11
N#CCC1c2ccccc2CCN1C(=O)Nc1ccc(C(F)(F)F)cc1 (stereo not shown) | -4.23
CC(C)Sc1nc2c(c(=O)[nH]c(=O)n2C)n1Cc1ccc(Cl)cc1 | 4.3
Nc1ccc(C(=O)NCc2ccccc2)cc1 | 8.94
CCN(CC)CCNCC(=O)Nc1ccc(Cl)cc1C(=O)c1ccccc1.O=C(O)C(=O)O | -84.2
Cc1ccc(S(=O)(=O)c2cc3c(=O)n4cccc(C)c4nc3n(Cc3ccncc3)c2=N)cc1 | 9.03
O=C(N/C(=C\c1cccs1)C(=O)N1CCCCCC1)c1ccccc1 | 1.61
CCN1/C(=C/c2ccc3cc(C)ccc3[n+]2CC)Sc2ccccc21.[I-] | -100
O=C(Nc1ccc2c(c1)OCO2)C1CCN(C(=O)c2ccc(Br)cc2)CC1 | -42.3
COc1ccc(CN2CCN(c3ccccn3)CC2)c(OC)c1 | -52
O=C(NC(=S)Nc1cccc2c(O)cccc12)c1cccc(Br)c1 | 8.92
COCCNCCCOc1ccc(Br)cc1Cl.O=C(O)C(=O)O | 0.786
